From the supplement of paper PMC9492666
Structures can show the parent of a compound that is named as a salt.

System: HCC1937
Assay: relative cell viability, compound alone, vs DMSO (fraction of DMSO control); higher = less growth inhibition
Conditions: 72 h
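Further: viability read out with the CCK-8 kit in 96-well plates, screening a set of 303 compounds acting on lipid metabolism targets.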

| SMILES | relative cell viability |
| --- | --- |
| O=C(O)/C=C/c1ccc(O)c(O)c1 [Caffeic Acid] | 0.72 |
| CC(O)(CC(=O)O)CC(=O)O [Meglutol] | 0.748 |
| CC(C)(O)[C@@H]1Cc2cc3ccc(=O)oc3cc2O1 [marmesin] | 0.74 |
| O=P(O)(O)OC(CO)CO [β-Glycerol phosphate disodium salt pentahydrate] | 0.636 |
| CN(C)c1cccc(-c2c3c(=O)n(-c4ccccc4Cl)[nH]c3cc(=O)n2C)c1 | 0.903 |
| CC(C)OC(=O)CCC/C=C\C[C@@H]1[C@@H](CC[C@@H](O)CCc2ccccc2)[C@H](O)C[C@@H]1O [Latanoprost] | 1.43 |
| CC(C)=CCC[C@](C)(O[C@@H]1O[C@H](CO)[C@@H](O)[C@H](O)[C@H]1O)[C@H]1CC[C@]2(C)[C@@H]1[C@H](O)C[C@@H]1[C@@]3(C)CC[C@H](O[C@@H]4O[C@H](CO)[C@@H](O)[C@H](O)[C@H]4O[C@@H]4O[C@H](CO)[C@@H](O)[C@H](O)[C@H]4O)C(C)(C)[C@@H]3CC[C@]12C [Ginsenoside Rd] | 0.834 |
| COC(=O)N(CC(=O)O)Cc1cccc(OCc2nc(-c3ccc(Cl)cc3)oc2C)c1 | 1.08 |
| O=c1c(-c2ccc(O)cc2)coc2cc(O)ccc12 [Daidzein] | 1.13 |
| CC(C)[C@H](N=C(NS(=O)(=O)c1ccc(Cl)cc1)N1C[C@H](c2ccccc2)C(c2ccc(Cl)cc2)=N1)C(N)=O | 0.87 |
| CC(C)OC(=O)C(C)(C)Oc1ccc(C(=O)c2ccc(Cl)cc2)cc1 [Fenofibrate] | 1.16 |
| O=c1ccc2cc(O)c(O)cc2o1 [Esculetin] | 0.673 |
| CC(C)=CCC[C@](C)(O)[C@H]1CC[C@]2(C)[C@@H]1[C@H](O)C[C@@H]1[C@@]3(C)CC[C@H](O)C(C)(C)[C@@H]3[C@@H](O)C[C@]12C [(20S)-Protopanaxatriol] | 1.24 |
| COc1ccc(-c2coc3cc(OC)ccc3c2=O)cc1 [4',7-Dimethoxyisoflavone] | 0.486 |
| CCCCCCCCCCCCCCOc1ccc(C(=O)OCC(=O)N(C)CC(=O)OCC)o1 [Olumacostat Glasaretil] | 0.812 |
| O=C1/C(=C/c2cccs2)CC/C1=C\c1cccs1 | 0.766 |
| CCc1c(-c2ccccc2)c(-c2ccccc2)nn1-c1ccccc1-c1cccc(OCC(=O)O)c1 | 1.18 |
| COc1cc(F)c(C(C)C)cc1-c1ccc(C(F)(F)F)cc1CN1C(=O)O[C@H](c2cc(C(F)(F)F)cc(C(F)(F)F)c2)[C@@H]1C [Anacetrapib] | 0.72 |
| Cc1nc2c([nH]1)c(=O)n(C)c(=O)n2Cc1ccco1 [Furafylline] | 0.721 |
| O=C(CCCCCCCC(=O)NCCO)NCCO [Adelmidrol] | 1.16 |

| SMILES | relative cell viability |
| --- | --- |
| O=C(Nc1cccnc1)N1CCC(Cc2cccc(Oc3ccc(C(F)(F)F)cn3)c2)CC1 | 1.14 |
| CC[C@H]1[C@@H](O)[C@@H]2[C@H](CC[C@]3(C)[C@@H]([C@H](C)CCC(=O)O)CC[C@@H]23)[C@@]2(C)CC[C@@H](O)C[C@@H]12 [Obeticholic Acid] | 0.901 |
| Cc1cc(=O)oc2c(O)c(O)ccc12 [7,8-Dihydroxy-4-methylcoumarin] | 0.911 |
| CCOC(=O)N1c2ccc(C(F)(F)F)cc2[C@@H](N(Cc2cc(C(F)(F)F)cc(C(F)(F)F)c2)C(=O)OC)C[C@H]1CC [Torcetrapib] | 0.745 |
| N=C(N)NC(=N)NCCc1ccccc1 [Phenformin hydrochloride] | 0.76 |
| N[C@@H](Cc1c[nH]cn1)C(=O)O [histidine] | 1.05 |
| C=C(C)[C@@H]1CC[C@]2(CO)CC[C@]3(C)[C@H](CC[C@@H]4[C@@]5(C)CC[C@H](O)C(C)(C)[C@@H]5CC[C@]43C)[C@@H]12 [Betulin] | 0.886 |
| CCCCCCS(=O)(=O)NC(=O)c1ccc(CSCc2ccc(-c3ccccc3)cc2)cc1 | 0.938 |
| CCCc1cc(-c2nc(-c3ccc(NS(C)(=O)=O)cc3)cs2)ccn1 | 0.669 |
| CN1c2ccccc2C(=O)Nc2cnc(Nc3ccc(N4CCC(O)CC4)cc3)nc21 | 0.384 |
| COc1ccc2c(c1)CCC1C2CCC2(C)C(NCCCCCCN3C(=O)C=CC3=O)CCC12 (centres undefined) | 0.699 |
| CC[C@H](C)C(=O)O[C@H]1C[C@H](O)C=C2C=C[C@H](C)[C@H](CC[C@@H](O)C[C@@H](O)CC(=O)O)[C@H]21 [Pravastatin sodium] | 0.918 |
| O=C(Nc1ccncc1)c1cc([N+](=O)[O-])ccc1Cl | 0.81 |
| COC(=O)CN(c1ccc(CN(c2ccc(OCc3ccc(C)cc3)c(C(=O)OC)c2)S(=O)(=O)Cc2ccccc2)cc1)S(C)(=O)=O | 0.894 |
| COc1ccc(-c2coc3cc(O)cc(O)c3c2=O)cc1 [Biochanin A] | 0.813 |
| O=c1cc(-c2ccc(O)c(-c3c(O)cc(O)c4c(=O)cc(-c5ccc(O)cc5)oc34)c2)oc2cc(O)cc(O)c12 [Amentoflavone] | 0.782 |
| COc1cc(N(C)C)cc(CN(C)CCc2ccc([N+](=O)[O-])cc2)c1O [CDC25 Phosphatase Inhibitor I] | 0.966 |
| CC(C)c1c(C(=O)Nc2ccccc2)c(-c2ccccc2)c(-c2ccc(F)cc2)n1CC[C@@H](O)C[C@@H](O)CC(=O)O [Atorvastatin Calcium] | 0.657 |
| CC(=O)Oc1cc(C(F)(F)F)ccc1C(=O)O [Triflusal] | 1.1 |
